Measurements: PubChem BioAssay (NCI)
The panel holds about 83,000 compounds, 20% with a hit somewhere; the sample as a whole holds those more often.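 Percent growth is the endpoint: 0 to 100 indicates growth inhibition (40 means 60% inhibition), 0 means no net growth, and negative values indicate cell death.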 Activity calls are given as the source filed them. The calls were made as follows: active = growth percent below 10; inactive = the rest.

How the values were obtained:
Test in all cases: NCI-60 one-dose screen, 48 h (100 = growth as untreated, 0 = no growth, -100 = all killed)
Conditions in all cases: 10 µM
HOP-92 NSCLC = system: HOP-92 NSCLC
RXF 393 renal = system: RXF 393 renal
SK-MEL-5 melanoma = system: SK-MEL-5 melanoma
UACC-62 melanoma = system: UACC-62 melanoma
CCRF-CEM leukemia = system: CCRF-CEM leukemia
OVCAR-4 ovarian = system: OVCAR-4 ovarian
IGROV1 ovarian = system: IGROV1 ovarian
NCI/ADR-RES ovarian = system: NCI/ADR-RES ovarian
T-47D breast = system: T-47D breast
MCF7 breast = system: MCF7 breast
HCT-116 colon = system: HCT-116 colon
HCC-2998 colon = system: HCC-2998 colon
KM12 colon = system: KM12 colon
COLO 205 colon = system: COLO 205 colon
SK-OV-3 ovarian = system: SK-OV-3 ovarian
SNB-75 CNS = system: SNB-75 CNS
SK-MEL-2 melanoma = system: SK-MEL-2 melanoma
SN12C renal = system: SN12C renal

Measured: growth

Fc1ccc(/C=C/c2nc3ccccc3n3c(-c4ccc(Cl)cc4)nnc23)cc1
inactive: HOP-92 NSCLC 67.6% | RXF 393 renal 58.8% | SK-MEL-5 melanoma 76.5% | UACC-62 melanoma 70.2% | OVCAR-4 ovarian 69% | IGROV1 ovarian 72.2% | NCI/ADR-RES ovarian 70.4% | T-47D breast 60.9% | MCF7 breast 12.9% | HCT-116 colon 41.8% | HCC-2998 colon 102% | KM12 colon 80.2%
active: CCRF-CEM leukemia 0.524%

C#C[C@]1(O)CC[C@H]2[C@@H]3CC=C4c5sc(Nc6ccc(C(F)(F)F)cn6)nc5CC[C@]4(C)[C@H]3CC[C@@]21C
active: HOP-92 NSCLC -7.64% | COLO 205 colon -87% | RXF 393 renal -37.9% | SK-MEL-5 melanoma -97.1% | UACC-62 melanoma -45.9% | CCRF-CEM leukemia 6.72% | SK-OV-3 ovarian -4.49% | IGROV1 ovarian 8.57% | T-47D breast 8.97% | MCF7 breast -28.7% | HCT-116 colon -66.9% | HCC-2998 colon 4.01% | KM12 colon -16.5%
inactive: OVCAR-4 ovarian 20%

COc1ccc(OC)c(-n2cc(C#N)c(N)c2C(=O)c2ccc(Cl)cc2Cl)c1
active: SNB-75 CNS -7.62% | SK-MEL-2 melanoma -27.5%
inactive: HOP-92 NSCLC 91.6% | RXF 393 renal 55.5% | SK-MEL-5 melanoma 54.2% | UACC-62 melanoma 30.5% | CCRF-CEM leukemia 11.4% | OVCAR-4 ovarian 86.2% | NCI/ADR-RES ovarian 30.4% | T-47D breast 42.6% | MCF7 breast 16.1% | HCT-116 colon 29.4% | HCC-2998 colon 64.8% | KM12 colon 27.4%

CCOc1ccc(/C=N/NC(=O)Cn2nc(Cc3ccc(OC)cc3)c3onc(C)c3c2=O)cc1
inactive: SK-MEL-5 melanoma 89.2% | UACC-62 melanoma 29.2% | CCRF-CEM leukemia 17.9% | OVCAR-4 ovarian 10.1% | NCI/ADR-RES ovarian 13.2% | T-47D breast 16.3% | MCF7 breast 27.9% | KM12 colon 47.9%
active: HOP-92 NSCLC -25.7% | RXF 393 renal -65.6% | HCT-116 colon -23.3% | HCC-2998 colon -11.5%

COC(=O)CNC(=O)COc1c(OC)c(OC)cc2oc(-c3cccc(C(=O)Nc4ccc(Cl)cc4)c3)cc(=O)c12
active: SK-MEL-5 melanoma 4.43% | OVCAR-4 ovarian 6.23%
inactive: HOP-92 NSCLC 39.1% | RXF 393 renal 45.9% | SNB-75 CNS 85.1% | UACC-62 melanoma 12.7% | CCRF-CEM leukemia 94.7% | SK-OV-3 ovarian 82.2% | T-47D breast 37.9% | MCF7 breast 22.5% | HCT-116 colon 43.8% | HCC-2998 colon 74.2% | KM12 colon 41.5%

O=C(CN1CCN(c2ncnc3c2cnn3-c2ccccc2)CC1)Nc1ccc(Br)cc1
inactive: HOP-92 NSCLC 74.6% | RXF 393 renal 76% | SNB-75 CNS 80.9% | UACC-62 melanoma 45.1% | SK-MEL-2 melanoma 29.9% | CCRF-CEM leukemia 61.6% | OVCAR-4 ovarian 56.5% | NCI/ADR-RES ovarian 56.1% | T-47D breast 41.6% | MCF7 breast 36.8% | HCT-116 colon 52.5% | HCC-2998 colon 78.8% | KM12 colon 57.5%
active: SK-MEL-5 melanoma 9.44%

Nc1nnc(-c2c[nH]c3ncc(Br)cc23)c(-c2c[nH]c3ccc(Br)cc23)n1
active: RXF 393 renal -14.7% | SK-MEL-5 melanoma 9.81% | CCRF-CEM leukemia 5.14%
inactive: HOP-92 NSCLC 28.4% | OVCAR-4 ovarian 47.7% | SK-OV-3 ovarian 66.6% | T-47D breast 37.4% | MCF7 breast 15.7% | HCT-116 colon 22.1% | HCC-2998 colon 75.7% | KM12 colon 37.5%

COc1ccc(Cn2cc(C#N)c(N)c2C(C)=O)c(OC)c1
inactive: HOP-92 NSCLC 85.7% | RXF 393 renal 107% | SNB-75 CNS 111% | SK-MEL-5 melanoma 99.1% | UACC-62 melanoma 98.1% | SK-MEL-2 melanoma 126% | CCRF-CEM leukemia 105% | OVCAR-4 ovarian 110% | T-47D breast 106% | MCF7 breast 101% | HCT-116 colon 99.2% | HCC-2998 colon 106% | KM12 colon 106%

Cn1cc(-c2cc3nc(-c4c[nH]c5ccccc45)cc(N)n3n2)c2cc(Cl)ccc21
active: HOP-92 NSCLC -81% | COLO 205 colon -89.9% | RXF 393 renal -82.7% | SNB-75 CNS -65.9% | SK-MEL-5 melanoma -99% | CCRF-CEM leukemia -12.6% | OVCAR-4 ovarian -73.8% | IGROV1 ovarian -64.5% | T-47D breast -85.5% | MCF7 breast -85.9% | HCT-116 colon -84.6% | HCC-2998 colon -84.1% | KM12 colon -82.2%

COc1ccccc1-n1cc(C#N)c(N)c1C(=O)c1ccc(Cl)cc1Cl
inactive: HOP-92 NSCLC 44.2% | SK-MEL-5 melanoma 17.3% | UACC-62 melanoma 26.9% | SN12C renal 35% | OVCAR-4 ovarian 61% | T-47D breast 28.5% | MCF7 breast 16.4% | HCT-116 colon 36.6% | HCC-2998 colon 58.5% | KM12 colon 22.9%
active: RXF 393 renal -8.31% | SNB-75 CNS -22.8% | CCRF-CEM leukemia 7.78%
